About 1,600 (39%) of roughly 4,100 compounds were called active. Inconclusive results (about 25%) are left out. Calls follow the shape of the dose curve; as a rule, active = well fitted inhibition curve with a large enough effect; inconclusive = small, poorly fitted or top-dose-only effect; inactive = no such curve, though single readings can be large or run the other way. Some of the results follow. Entries that show only a call come without a potency.
Potency is read from the fitted curve at half-maximal effect.

The nature of this assay: qHTS Validation assay for Inhibitors of Plasmodium falciparum Dd2 growth in vitro. Also: nearly all actives have a fitted effect of over 70% in size. As to conditions: P. falciparum Dd2 in RBCs, SYBR Green growth, 72 h; series mostly up to 28.7 µM. Summed up:
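P. falciparum Dd2-infected red blood cells (2.5% hematocrit, 0.3% parasitemia) grown 72 h at 37 °C under 5% O2 with compounds in a titration, 29 uM to 0.5 nM final. Growth read as SYBR Green-1 fluorescence after ~16 h lysis; artesunate 300 nM as positive control.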
For `C=CCCC(=O)Nc1nc(C)c(-c2csc(Nc3ccc(Cl)cc3)n2)s1`, the Potency entry was “inactive”.

Turning to `N#Cc1cc(C(=O)c2cc(Br)ccc2O)cn(C2CCCCC2)c1=O`, the Potency is 0.668 µM (active). For `COc1cccc(C2Cn3nnc(-c4nc(-c5ccccc5Br)no4)c3CO2)c1` (configuration not stated), the Potency entry was “inactive”. In the case of `CC1(C)C(=O)N(CC2CCOCC2)[C@H]2CN(CCCc3ccccc3)C[C@@H]2[S+]1(=O)[O-]`, the Potency result is “inactive”.

Turning to `COc1cc(O)c(C(CCN2CCCC(C)C2)c2ccc(N(C)C)cc2)c(OC)c1` (configuration not stated), the Potency is 1.68 µM (active).

As to `Cn1nc(C(F)(F)F)c(Cl)c1C(=O)N[C@@H]1CCNC[C@H]1O`, the Potency entry was “inactive”. `c1ccc(CCNc2ccnc3cc4ccccc4cc23)cc1`: the Potency is 1.68 µM (active). With `Cc1ccc(C)c(N2CCN(CCCNC(=O)c3cnn(-c4cccc(Cl)c4)c3C3CCN(C(=O)OC(C)(C)C)CC3)CC2)c1`, the Potency is 8.41 µM (active).

As for `Cc1ccc(N=Nc2ccc(O)c3ncccc23)cc1`, the Potency result was “inactive”. `CCc1cccc(-n2c(=O)c3cccnc3n2CC(=O)NCc2ccccc2)c1`: the Potency is 1.68 µM (active). On to `CC[C@@H](NC(C)=O)C(=O)N1CCOc2c(cc(-c3cccs3)cc2OC)C1`, for which the Potency entry is “inactive”. Take `O=C(NCC1CC1)c1cccc(OC2CN(Cc3cc(F)c(F)c(F)c3)C2)c1`: the Potency entry was “inactive”. For `Oc1ccccc1CN1CCOC[C@H]1c1ncc(-c2ccc(C(F)(F)F)cc2)[nH]1`, the Potency is 4.85 µM (active).

Turning to `O=C1NCCCCCCN(Cc2ccncc2)[C@@H]2CN(C(=O)NC3CCCCC3)CC[C@@H]12`, the Potency entry is “inactive”.

For the compound `CN1CCC(NCCC(c2ccc(F)cc2)c2ccc(Cl)cc2)CC1` (configuration not stated), the Potency is 4.22 µM (active). The same measure for `O=C(CN1CCN(C(=O)c2ccco2)CC1)Nc1cc(Cl)ccc1Cl`: 5.96 µM (active); for `COc1ccc2nc3oc(C(=O)NCc4cccs4)cc3cc2c1`: “inactive”.

On to `Cc1cccc(Oc2nc(-c3ccncc3)nc3ccccc23)c1`, for which the Potency was 7.5 µM (active).

As for `CCN(C(=O)c1cc2cc(Br)cc(OC)c2oc1=O)c1ccccc1`, the Potency result was “inactive”. Regarding `O=C1NC2(CCN(Cc3ccc(OC(F)(F)F)cc3)C2)OCc2ccccc21` (configuration not stated), the Potency entry was “inactive”. As for `OC[C@H]1CCN(Cc2ccc(-c3cccc(Cl)c3Cl)o2)C[C@@H]1O`, the Potency result was “inactive”.

As to `Cc1ccc(-n2nc3c(=O)n(CCCC(=O)NCc4ccccc4F)nc(C)c3c2C)cc1`, the Potency entry was “inactive”. Take `O=C(COc1ccccc1)NC1CC(=O)N(c2ccc3c(c2)OCCO3)C1` (configuration not stated): the Potency entry is “inactive”. Take `O=C(NCCN1CCCCC1)c1ccc(-c2nnc3ccc(NC(=O)C4CCC4)cn23)cc1`: the Potency is 13.3 µM (active).

Take `Cc1ccc(CNC(=O)CN2CCN(Cc3ccc(F)cc3Cl)C2=O)cc1`: the Potency entry is “inactive”. Turning to `CCSc1nc(CC(=O)NCc2ccc(S(N)(=O)=O)cc2)cs1`, the Potency entry was “inactive”.

With `O=C(O)c1ccc(C2SCC(=O)N2Cc2ccco2)cc1` (configuration not stated), the Potency result is “inactive”. Take `O=C(Nc1ccccc1)c1cnc(N2CCCCC2)c2ccccc12`: the Potency result was “inactive”. With `COc1ccc(-c2cc3c(=O)n(CCNC(=O)c4ccc(C)c(F)c4)ccn3n2)cc1`, the Potency result is “inactive”. Regarding `Cc1nn2c(c1-c1ccccc1OCc1ccccc1)N(Cc1ccccc1)CCC2`, the Potency was 15.3 µM (active).

Take `CS(=O)(=O)c1ccc(-c2cnc([C@@H]3COCCN3Cc3ccccc3)[nH]2)cc1`: the Potency entry is “inactive”. With `COC(=O)C1=C(C)Nc2nnnn2C1c1ccccc1Cl` (configuration not stated) the entry was “inactive”; with `CC1=C[C@@H](CN2CCC(C)CC2)[C@H](C(C)C)C[C@H]1Cc1nnc(-c2cccnc2)o1`, 15.3 µM (active); with `COc1cccc(OC)c1CN1CCC2(CC1)CC(O)CCO2` (configuration not stated), “inactive”. With `N=c1ccn(Cc2ccc(Cl)cc2Cl)cc1` the figure was 8.41 µM (active). As for `CCCOC(=O)c1c(NC(=O)C(C)Sc2nc(-c3ccccc3)cc(C(F)(F)F)n2)sc(C(=O)N(C)C)c1C` (configuration not stated), the Potency was 1.68 µM (active). As to `O=C(CC1C(=O)N(Cc2ccccc2)C(=S)N1CCN1CCOCC1)Nc1ccc(F)cc1` (configuration not stated), the Potency is 5.31 µM (active). Take `CC(=O)N1CCc2cc(Br)cc(S(=O)(=O)N3CCCCC3)c21`: the Potency is 5.96 µM (active). As for `O=c1c2c([nH]c3ccc(Br)cc13)CCCC2`, the Potency was 6.68 µM (active). `Cc1ccc(NC(=O)CCS(=O)(=O)c2cc(Br)cc3c2N(C(=O)C2CC2)CC3)cc1`: the Potency is 2.37 µM (active).

Take `CC(C)C(=O)Nc1oc(-c2ccccc2)cc1C#N`: the Potency is 6.68 µM (active). For the compound `CCc1cccc(OC2CN(C(=O)C3CCCN(CC(N)=O)C3)C2)c1` (configuration not stated), the Potency result is “inactive”. In the case of `COc1ccc(C2c3ccc4ccccc4c3Oc3ncn(CCCN(C)C)c(=N)c32)cc1` (configuration not stated), the Potency is 2.99 µM (active). Consider `CN1N=C2c3ccccc3CCC2C1c1ccc(F)cc1` (configuration not stated), for which the Potency is 5.96 µM (active). As for `COc1ccc(C2C=C(c3ccc(Cl)cc3)Nc3nc(-c4ccc(Cl)cc4)nn32)cc1` (configuration not stated), the Potency was 0.237 µM (active). Take `O=C(NCc1ccc2c(c1)OCO2)c1cnc2c(c1)N([S+](=O)([O-])c1cccnc1)CCC2`: the Potency entry was “inactive”. The same measure for `CCOc1ccccc1NC(=O)Nc1ccc2nc(N3CCN(C)CC3)cc(C)c2c1`: 1.33 µM (active). The same measure for `CC(C)CN1C(=O)c2cccn2CC1CNC(=O)c1ccccc1` (configuration not stated): “inactive”.

Regarding `CCN(Cc1ccccc1)C(=O)CCC[C@@H]1[C@H]2CCCN3CCC[C@@H](CN1C(=O)c1ccccc1)[C@@H]23`, the Potency was 13.3 µM (active). Take `CCC(C(=O)Nc1nc(C)c(C)s1)c1ccccc1` (configuration not stated): the Potency result was “inactive”.

As for `CC(=O)C1=C(c2ccc(Cl)cc2)N(C(C)=O)n2c(nnc2C2CCCCC2)S1`, the Potency is 4.73 µM (active). On to `COc1ccc(C(C(=O)Nc2ccc(C(C)C)cc2)N(Cc2ccco2)C(=O)CC2NC(=O)NC2=O)cc1` (configuration not stated), for which the Potency was 6.68 µM (active). Take `CC1(c2ccccn2)Nc2ccccc2-c2nc3ccccc3n21` (configuration not stated): the Potency is 5.31 µM (active). Regarding `O=C(Nc1ccc(Cl)cc1)Nc1nc(-c2ccccc2O)cs1`, the Potency is 6.68 µM (active). `O=C(CCC[C@H]1NC[C@@H]2C[C@H]1CN(Cc1ccccc1)C2)NCCCN1CCCc2ccccc21`: the Potency is 10.6 µM (active).

For `CCCCN1C(=O)c2[nH]nc(-c3ccccc3O)c2C1c1ccc(OCc2ccccc2)cc1` (configuration not stated), the Potency was 5.96 µM (active). Turning to `Cc1cc(C[C@@H]2COC[C@@H]2NC(=O)CCc2ccc(=O)[nH]n2)on1`, the Potency entry was “inactive”. With `COc1ccc(CCN2CC(C(=O)N3CCC(CO)CC3)CCC2=O)cc1` (configuration not stated) the entry was “inactive”; with `COc1cc(Nc2ncncc2-c2nc(-c3ccccc3)no2)cc(OC)c1OC`, “inactive”. For `Cc1noc(C)c1NC(=O)N1CCC(c2n[nH]c(=O)n2-c2ccccc2)CC1`, the Potency result is “inactive”.

Regarding `CN1c2cc(C(=O)NCc3nc4ccccc4n3C)ccc2C(=O)N2CCCCCC21` (configuration not stated), the Potency entry was “inactive”.

In the case of `CCc1noc(-c2cn(C3CCN(C(=O)c4ccc(N(C)C)cc4)CC3)nn2)n1`, the Potency result is “inactive”.

Take `O=C(CCCc1ccccc1)N1CCC[C@H]1c1nc(-c2ccccc2)no1`: the Potency entry was “inactive”. With `CCOC(=O)C1CCN(C(=O)c2cc3c(n2C)CCN(Cc2ccccc2)C3)CC1` the figure was 10.6 µM (active). In the case of `CC(NC(=O)Cc1cccc(F)c1)C(=O)N1CCN(c2ccccn2)CC1` (configuration not stated), the Potency result is “inactive”. As for `O=C(CCC1CCCN(Cc2cccn2-c2cccnc2)C1)Nc1ccccc1F` (configuration not stated), the Potency is 6.68 µM (active).

As for `OC(CNCc1cccc(Br)c1)c1ccccc1` (configuration not stated), the Potency was 5.96 µM (active). On to `CCn1cc(C(=O)N[C@@H](CCSC)C(=O)NC(C)(C)CO)c(=O)c2cc3c(cc21)OCO3`, for which the Potency is 2.99 µM (active).

On to `COC(=O)C1=C(C)NC(C)=C(C(=O)OC(C)(C)CN(C)CCC(c2ccccc2)c2ccccc2)C1c1cccc([N+](=O)[O-])c1` (configuration not stated), for which the Potency is 2.99 µM (active). With `O=C(NC1CCN(c2cnn(CC3CC3)c(=O)c2)CC1)c1ccc2c(c1)OCO2`, the Potency entry is “inactive”. For the compound `O=C(c1ccc(OC2CCN(Cc3c[nH]c4ccccc34)CC2)cc1)N1CCCCC1`, the Potency is 15 µM (active).

For the compound `CCc1ccc2c(c1)cc(CN(C(=S)Nc1cccc(C)c1)C1CC1)c1nnnn12`, the Potency is 3.35 µM (active). For the compound `CCC(C)(C)n1nnnc1C(c1cccnc1)N1CCN(c2cccc(C(F)(F)F)c2)CC1` (configuration not stated), the Potency is 6.68 µM (active).

For `CC(C)c1ccc(N2CC(C(=O)NCc3cncn3C3CC3)CC2=O)cc1` (configuration not stated), the Potency result was “inactive”. In the case of `COc1cccc(CN2CCC3(CC2)OC(=O)N(Cc2ccccc2)C3(C)c2ccccc2)c1` (configuration not stated), the Potency is 15 µM (active). For `COc1ccccc1C(=O)N1CCC2(CC1)OC(=O)N(CCOc1ccccc1)C2(C)c1cccnc1` (configuration not stated), the Potency is 9.44 µM (active).

Consider `COc1cccc(CN2CCCC(N3CCN(c4cccc(C(F)(F)F)c4)CC3)C2)c1O` (configuration not stated), for which the Potency was 0.842 µM (active).

Turning to `Cc1cc(C)n2nc(C(=O)N3CCN4C(=O)CN(C)C(=O)C4C3)cc2n1` (configuration not stated), the Potency result was “inactive”.

As for `O=C(Nc1ccc([C@@H](O)[C@H]2COCC(=O)N2Cc2ccccc2F)cc1)c1ccccc1`, the Potency entry is “inactive”. In the case of `CCn1cc(C(=O)N2CCN(c3cc(Cl)ccc3C)CC2)c(=O)c2cc(S(=O)(=O)N3CCCCC3)ccc21`, the Potency entry was “inactive”.

Consider `CC(C)CN1C(=O)CO[C@H](c2ccc(NC(=O)C3CCCC3)cc2)[C@H]1CO`, for which the Potency entry is “inactive”. In the case of `CCC1(O)CCCN(c2ncc(C(C)(C)C(=O)O)c(N3CCOCC3)n2)C1` (configuration not stated), the Potency entry is “inactive”. For `COc1ccc(OC)c(C2Nc3c(C)cc(C)cc3-c3cc(C)nn32)c1` (configuration not stated), the Potency entry was “inactive”.

As to `N#C/C(=C\c1ccc(Cl)cc1)c1nc(-c2cc3ccccc3oc2=O)cs1`, the Potency entry is “inactive”. `CC(C)(C)CC(=O)Nc1ccc(S(=O)(=O)N2CCCC2)cc1`: the Potency entry is “inactive”. `Cc1nc(CN2C(=O)OC3(CCN(C(=O)c4ccc(Oc5ccccc5)cc4)CC3)C2(C)c2ccccc2)cs1` (configuration not stated): the Potency is 13.3 µM (active). `Cc1ccc(-n2ncc(C(=O)N3CCN(c4cc(Cl)ccc4C)CC3)c2C2CCN(C(=O)OC(C)(C)C)CC2)cc1`: the Potency was 8.41 µM (active). As to `COC(C)c1ccc(-c2cc(C(=O)O)cc(S(=O)(=O)NC(C)C)c2)cc1` (configuration not stated), the Potency result is “inactive”. The same measure for `O=C(Cn1cc(C(=O)c2ccncc2)c(=O)c2cc(F)ccc21)Nc1ccc(Cl)cc1`: “inactive”; for `CC1(c2ccccc2)N(Cc2ccccc2F)C(=O)OC12CCN(Cc1cccc(O)c1)CC2` (configuration not stated): 6.68 µM (active). As for `O=C(CC[C@@H]1CNC(=O)[C@@H]2C[C@H](NC(=O)Nc3cccc(Cl)c3)CN12)NCc1cccnc1`, the Potency entry is “inactive”. Consider `CCCc1noc(-c2ccn3c(CNC(=O)c4ccc5ccccc5n4)nnc3c2)n1`, for which the Potency entry is “inactive”. With `CN(CCn1cc(-c2nccn2C)nn1)S(C)(=O)=O` the entry was “inactive”. Take `CC1(COc2ccccc2)COc2ccc(C(=O)NCc3cnccn3)cc2N1` (configuration not stated): the Potency entry was “inactive”.

Regarding `Cn1c(-n2cccc2)c(-c2c(-c3ccc(F)cc3)[nH]c3c2c(=O)n(C)c(=O)n3C)c(=O)n(C)c1=O`, the Potency result is “inactive”. Take `COc1ccccc1C(=O)NCCn1ccn2nc(-c3cc(C)ccc3C)cc2c1=O`: the Potency entry is “inactive”.

For the compound `O=C(Nc1cccc(C(F)(F)F)c1)O[C@@H]1CO[C@H]2[C@@H]1OC[C@@H]2NS(=O)(=O)c1cccs1`, the Potency entry was “inactive”.

The record behind these values is PubChem BioAssay AID1347416 (National Center for Advancing Translational Sciences (NCATS), 2020).
